Screening data from PubChem BioAssay.
IMPase inh – IMPase inhibition in cells; P97697; CHO-M1 cells, IP1 accumulation, HTRF TR-FRET ratio; inhibition (IP1 accumulation), % at 46.1 µM; 120,000 tested, under 10 active; AID 901; active = well fitted curve in the direction sought with a large enough effect in the signal ratio, not every such curve was filed as active; inconclusive = small, poorly fitted or top-dose-only effect, or a change in a side signal; inactive = no such curve, though single readings can be large or run the other way; the % refers to the signal ratio;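 also: cells stimulated with carbachol in lithium chloride buffer; higher means more IMPase inhibition seen as more IP1 and lower FRET ratio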
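Measured: the HTRF emission ratio (665/620 nm) plus the 620 nm donor channel, each fitted to the Hill equation to give AC50. Cells were CHO-M1 given compounds up to 46 uM and a 30 min carbachol stimulation at 37C.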
HTT ATP protect – cytoprotection in Huntington HTT-Q103 PC12 cell model | AID 1471 | Potency, µM (highest dose often 56.4 µM), actives largely listed as activators | actives 0.14% (n = 230,000) | PC12 HTT-Q103 induced, cytoprotection, ATP luminescence, 40 h; also: nearly all actives have a fitted effect of over 45% in size
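Huntington model: PC12 line, ecdysone-inducible HTTQ103 exon1–GFP, tebufenozide 100 nM. Test articles in a dose series. Endpoint luminescence from cellular ATP.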
ALDH1A1 inh – inhibitors of human aldehyde dehydrogenase 1A1; actives 7.3% (n = 220,000); P00352; Potency, µM (highest dose often 75.3 µM), actives largely listed as inhibitors; Purified ALDH1A1, NADH fluorescence, propionaldehyde substrate; active = well fitted inhibition curve with a large enough effect, not every such curve was filed as active; inconclusive = small, poorly fitted or top-dose-only effect, or another doubt; inactive = no such curve, though single readings can be large or run the other way
Target sequence (P00352 whole entry, looked up): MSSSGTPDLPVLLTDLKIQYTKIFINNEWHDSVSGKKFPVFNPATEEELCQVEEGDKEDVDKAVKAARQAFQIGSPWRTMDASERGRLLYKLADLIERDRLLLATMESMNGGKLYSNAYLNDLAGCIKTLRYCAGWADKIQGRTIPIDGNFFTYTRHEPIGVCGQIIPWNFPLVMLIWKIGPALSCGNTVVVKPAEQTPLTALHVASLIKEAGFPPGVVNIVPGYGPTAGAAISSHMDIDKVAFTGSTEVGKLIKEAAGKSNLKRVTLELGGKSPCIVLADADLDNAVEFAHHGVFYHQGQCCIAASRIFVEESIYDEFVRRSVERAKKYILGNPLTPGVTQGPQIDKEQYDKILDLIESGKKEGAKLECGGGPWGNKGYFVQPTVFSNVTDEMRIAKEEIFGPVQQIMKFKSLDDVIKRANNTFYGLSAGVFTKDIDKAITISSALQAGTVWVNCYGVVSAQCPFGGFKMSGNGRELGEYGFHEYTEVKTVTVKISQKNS
HttQ103 aggreg – inhibitors of mutant huntingtin aggregate formation in PC12 cells; AID 1688; Potency, µM (titrated, usually from 46.1 µM), most hits filed as inhibitors; actives 1.1% (n = 220,000); PC12 HttQ103-GFP aggregates, Acumen cytometry, 40 h; also: nearly all actives have a fitted effect of over 60% in size
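Aggregates are detected as GFP objects 1–25 µm with signal 6 STDEV over background in lysates of induced PC12 cells. These carry Huntingtin exon 1 with 103 glutamines fused to GFP under an ecdysone promoter; compounds titrated.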
IMPase Li inh – membrane-permeable IMPase blocker, potentiated with lithium. CHO-M1 cells, IP1 TR-FRET (IP-One), carbachol + lithium. Potency, µM (doses to about 59.4 µM), hits mostly inhibitors. actives 0.35% (n = 210,000). AID 1457;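 also: IP1 builds up when IMPase is blocked and the TR-FRET signal falls; nearly all actives have a fitted effect of over 50% in size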
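Concentration–response in CHO-M1 cells, lithium-potentiated; 30 min at 37C. IP1 detected by competitive TR-FRET after 10 min lysis at RT. Hill-fitted AC50.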
HPGD block – inhibitors of human 15-hydroxyprostaglandin dehydrogenase (HPGD); P15428; purified HPGD, NADH fluorescence kinetic, PGE2 substrate; Potency, µM, most hits filed as inhibitors; actives 4.3% (n = 150,000); AID 894; active = well fitted inhibition curve with a large enough effect, not every such curve was filed as active; inconclusive = small, poorly fitted or top-dose-only effect, or another doubt; inactive = no such curve, though single readings can be large or run the other way
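NADH formation kinetics: reaction with 30 uM PGE2 and 1 mM NAD+ (final), 20 nM enzyme, Tris-HCl pH 8 with Tween 20, after 15 min compound preincubation at room temperature. Fluorescence change, last versus first of five reads.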
Numbers stand for hits; . = inactive; ? = inconclusive; / = no result given; ! = a repeat was not active; [ ] = another dose, or the depositor's remark. Most compounds without a hit are left out; they make up all but 9.4% or so of the library. Unless noted, calls follow the shape of the dose curve; as a rule, active = well fitted curve in the direction sought with a large enough effect; inconclusive = small, poorly fitted or top-dose-only effect, or another doubt; inactive = no such curve, though single readings can be large; an effect the other way counts as inactive or inconclusive.

SMILES	IMPase inh	HTT ATP protect	ALDH1A1 inh	HttQ103 aggreg	IMPase Li inh	HPGD block
C=CCn1c(=O)c(C=Nc2cccc([N+](=O)[O-])c2)c(O)n(CCCC)c1=O	.	.	.	.	.	.
O=P(O)(O)CCP(=O)(O)O	/	.[10 µM]	.[13.5 µM]	/	.	.
CC(=NCC1CCCO1)c1c(O)n(-c2ccc(C)cc2)c(=O)[nH]c1=O (stereo not given)	.	.	.	.	.	.
CN=C=O	/	.	.	/	.	.
C(=NCCN1CCOCC1)=NC1CCCCC1	/	.[10 µM]	.[13.5 µM]	/	.	.
CCOc1ccc(N2C(=O)NC(=O)/C(=C\c3cc(OC)c(OC)cc3[N+](=O)[O-])C2=O)cc1	/	.[0.074 µM]	11µM	.	.	28µM
CCCc1cc2c(n1Cc1ccco1)C(C)C1CN(C(=O)c3ccccc3)C(C)(C(=O)OC)C21 (stereo not given)	/	.	?	/	.	?
S=C(S)N1CCNCC1	/	.	/	.	/	/
C[C@]12CCC3C(CC[C@]4(O)C[C@@H](O)CC[C@]34C=O)[C@@]1(O)CC[C@@H]2C1=CC(=O)OC1 (stereo not given in full)	.	.[1.9 µM]	.	/	.	.
COc1ccccc1[N+](=O)[O-]	/	.	25.1µM	/	.	.
CC1CC(OP(O)(=S)c2ccc(N(C)C)cc2NC(=O)c2cccs2)CC(C)(C)C1 (stereo not given)	/	.	4µM	?	.	/
CCCCC/C=C\C/C=C\C/C=C\C/C=C\CCCC(=O)NCc1ccc(O)c(OC)c1	/	.	25.1µM	/	.	31.6µM
NC(=O)C1CCN(/C=C2\C(=O)NC(=O)N(Cc3ccco3)C2=O)CC1	/	.[10 µM]	/	.[9.22 µM]	/	/
NCCc1c[nH]c2ccc(OC(=O)C(=O)O)cc12	/	.[10 µM]	.[13.5 µM]	/	.	.
CCOc1c(Cl)cc(CNCCc2c[nH]c3ccccc23)cc1OC	/	.[10 µM]	3.5µM	.[9.22 µM]	.	/
CC(=O)[O][Hg][c]1ccccc1	/	.	0.631µM	1.58µM	.	0.251µM
O=C(c1cc(S(=O)(=O)N2CCCCC2)ccc1F)N1CCC2(CC1)OCCO2	.	.	?	.	.	.
O=C(O)[C@@H]1[C@H](C(=O)O)[C@]2(Cl)C(Cl)=C(Cl)[C@@]1(Cl)C2(Cl)Cl	/	.[10 µM]	3.2µM	/	.	.
COc1ccc(CN2C(=O)NC(=O)/C(=C\c3ccco3)C2=O)cc1	/	.[10 µM]	?	.	.	/
C=C(CO)CC1CC(O)[C@]2(C)OC3CC4OC5C[C@]6(C)O[C@]7(C)CCC8OC9C[C@]%10(C)OC%11C(C)=CC(=O)OC%11CC%10OC9C[C@@H](C)C8OC7CC6O[C@]5(C)C/C=C\C4OC3CC2O1 (stereo not given in full)	/	.[10 µM]	1.41µM	.[9.22 µM]	.	/
O=C1/C(=C\c2ccccc2)C[C@@]2(O)[C@H]3Cc4ccc(O)c5c4[C@@]2(CCN3CC2CC2)[C@H]1O5	/	/	.	/	.	/
Cc1ccc(NC(=O)CSc2nnc([C@@H](N)Cc3c[nH]c4ccccc34)o2)c(C)c1	.	.	25.1µM	.	.	?
C(#CCN1CCOCC1)COC/C=C/c1ccccc1	.	.	.	.	.	.
C[C@@H]1OC=C2[C@@H](O)[C@H]3O[C@H]3C(=O)[C@@]23[C@H]1[C@H]1C2=C([C@@H](O)[C@H]4O[C@@H]4C2=O)[C@@H]3O[C@@H]1C	/	5.6µM	.[13.5 µM]	/	/	/
CC1(C)CCC(C)(C)c2c1ccc(O)c2Cc1c(O)ccc2c1C(C)(C)CCC2(C)C	/	.[10 µM]	.[13.5 µM]	/	.	.
SMILES	IMPase inh	HTT ATP protect	ALDH1A1 inh	HttQ103 aggreg	IMPase Li inh	HPGD block
O=C(CN1CCOCC1)c1cccc2ccccc12	.	.	12.6µM	.	.	.
CC(=O)c1cn(Cc2ccccc2C#N)c2ccccc12	/	.[10 µM]	25µM	.[9.22 µM]	?	/
COc1ccc2c3c([nH]c2c1)C(C)=NCC3	.	.	?	16µM	?	?
c1ccc2c(CNC3CCCCC3)c[nH]c2c1	.	.	.	11.2µM	.	.
Cc1cc2c(s1)NC(=O)CN=C2c1cccs1	.	.[10 µM]	?	.	.	25µM
Cc1ccc(S(=O)(=O)NCCC(=O)Nc2ccc(Cl)cc2C(=O)c2ccccc2)cc1	.	.[10 µM]	?	.	.	.
COc1ccc(NC(=O)N2CCC3(CC2)CCN(C(=O)Oc2ccccc2)CC3)cc1	/	.	10µM	/	.	.
COc1cc(CNC(=O)CCCC/C=C/C(C)C)ccc1O	.	.[1.9 µM]	2µM!	.	.	.
CC[C@@]1(O)C(=O)OCc2c1cc1n(c2=O)Cc2cc3ccccc3nc2-1	?	.	?	?	.	?
C[C@H](c1ccccc1)N1CCN([C@@H](C)c2ccccc2)CC1	/	.[10 µM]	.[13.5 µM]	/	.	.
O=C1C2CCCN2C(c2ccncc2)N1c1ccc(Cl)c(Cl)c1 (stereo not given)	.	.	20µM	.	/	/
